# Measurements taken from the supplement of paper PMC6555819.
# What was measured:
# Assay in all cases: PBM binding z-score (relative to random genomic background probes); higher = stronger binding; sequences stand for … in GC…GCGATTGACAGCGTAGAATGAAGG
# [1] = tested on: PPARg:RXRa DBDmut IVT, anti-RXR (DBD mutation: RXRa K156A/R161A, NR concentration 270 nM, RXRa partner concentration 90 nM)
# In short: (§1)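 Custom Agilent 4×180K protein-binding microarrays carried double-stranded probes, each with a 34-nt variable region. These regions held direct-repeat seeds, single-nucleotide variants, half-site ablations and random human genomic background sequences. Ligand-free nuclear receptor dimers were incubated on the arrays for 1 h, antibodies against each partner (one per run) detected binding, and scanned fluorescence was regression-normalized. Binding z-scores take the random background probes as reference.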
# [2] = tested on: PPARg:RXRa IVT, anti-PPARg (NR concentration 270 nM, RXRa partner concentration 90 nM)
# In short: as §1
# [3] = tested on: PPARg DBDmut:RXRa IVT, anti-PPARg (DBD mutation: PPARg1 K132A/R137A, NR concentration 270 nM, RXRa partner concentration 90 nM)
# In short: as §1
# [4] = tested on: PPARg DBDmut IVT, anti-PPARg (DBD mutation: PPARg1 K132A/R137A, NR concentration 270 nM)
# In short: as §1
# [5] = tested on: PPARg homodimer (NR concentration 180 nM)
# In short: as §1
# [6] = tested on: PXR:RXRa (NR concentration 270 nM, RXRa partner concentration 90 nM)
# In short: as §1
# [7] = tested on: PXR homodimer (NR concentration 270 nM)
# In short: as §1
# [8] = tested on: RARa:RXR (NR concentration 270 nM, RXRa partner concentration 90 nM)
# In short: as §1
# [9] = tested on: RARa homodimer (NR concentration 270 nM)
# In short: as §1
# [10] = tested on: RARb homodimer (NR concentration 270 nM)
# In short: as §1
# [11] = tested on: RARg:RXRa (NR concentration 270 nM, RXRa partner concentration 90 nM)
# In short: as §1
# [12] = tested on: RARg homodimer (NR concentration 270 nM)
# In short: as §1
# [13] = tested on: RXRa DBDmut IVT, anti-RXR (DBD mutation: RXRa K156A/R161A, NR concentration 90 nM)
# In short: as §1
# [14] = tested on: RXRa homodimer (NR concentration 180 nM)
# In short: as §1
# [15] = tested on: THRa homodimer (NR concentration 90 nM)
# In short: as §1
# [16] = tested on: VDR homodimer (NR concentration 270 nM)
# In short: as §1
# [17] = tested on: RARb:RXRa (NR concentration 270 nM, RXRa partner concentration 90 nM)
# In short: as §1
# [18] = tested on: THRa:RXRa (NR concentration 90 nM, RXRa partner concentration 90 nM)
# In short: as §1
# [19] = tested on: VDR:RXRa (NR concentration 270 nM, RXRa partner concentration 90 nM)
# In short: as §1
Sequence,PBM binding z-score [1],PBM binding z-score [2],PBM binding z-score [3],PBM binding z-score [4],PBM binding z-score [5],PBM binding z-score [6],PBM binding z-score [7],PBM binding z-score [8],PBM binding z-score [9],PBM binding z-score [10],PBM binding z-score [11],PBM binding z-score [12],PBM binding z-score [13],PBM binding z-score [14],PBM binding z-score [15],PBM binding z-score [16],PBM binding z-score [17],PBM binding z-score [18],PBM binding z-score [19]
CAAACTAGGTCAAAGGTCAAAGTAGAGCCAACCA,8.23,9.26,5.64,3.48,4.85,7.02,2.18,8.45,2.42,5.2,8.91,7.32,2.8,10.3,1.79,2.99,–,–,–
AGTCAAAGTTCATCTTGGTAACGTAAGATATGCT,0.418,2.63,0.383,1.1,2.64,4.92,6.26,–,1.55,4.03,5.43,5.84,4.52,4.52,-0.478,4.88,4.95,2.03,4.41
GACACAGGGTCAGCTAGAGGCCAGAGTATGGAAA,0.69,1.9,-0.301,-0.892,1.74,2.92,-0.286,–,-0.561,3.17,6.46,4.41,1.3,4.1,-0.0446,0.591,4.26,3.1,–
ACTAGCAGGTCAAGGGTCACTCAAGATTAGTCCG,4.43,6.12,1.23,1.92,3.91,5.82,0.469,–,1.38,4.9,6.89,6.42,2.13,–,1.42,2.56,4.86,4.04,–
TAGCCTAGGTCATTCAGGGGCCAGAATAGAAAGC,1.69,2.95,-0.139,0.318,1.44,2.48,0.043,–,-0.355,3.56,5.97,4.58,2.09,3.18,0.459,1.19,4,3.54,–
ACTAGTTGTTCAGCTGAGGTCACACACAATTCGG,0.514,2.19,0.853,0.948,2.16,4.83,1.87,–,1.09,4.34,3.72,3.35,1.54,4.16,5.2,2.84,3.28,4.65,–
GATCCAGGGTCAGCTAGAGGCCAGAGTATGGAAA,0.393,1.96,-0.6,-0.817,1.89,3.27,-0.25,–,-0.417,3.27,6.7,4.6,0.756,4.34,-0.172,0.674,4.24,3.09,–
TCTTGTAGGTCAAAGGTTAAGAAAGCCGAAGCCT,7.87,8.59,1.61,1.68,3.23,5.44,0.389,–,0.512,3.84,7.23,5.61,1.98,–,0.452,0.881,5.12,3.76,4.54
CCTACTGGGCCAAAGGTCAGTGATTCCAATGCTC,4.94,6.5,0.904,-0.864,4.06,3.49,0.00567,–,1.82,4.33,4.71,4.48,-0.00245,4.48,0.381,0.516,4.1,2.35,–
TCATATAGGTAAAAGGTCAAAGTCGGTGTGGTAA,5.65,6.93,2.69,3,5.82,5.94,2.41,–,4.73,4.74,6.62,5.95,2.5,–,1.47,3.09,4.88,3.85,–
CCTAGTGGGCCAAAGGTCATTGATTCCAATGCTC,5.71,7.73,2,0.985,7.49,5.83,3.2,–,3.01,4.6,5.89,4.92,1.92,6.9,0.756,3.23,4.62,3.22,–
CGTCCAAGGTCATAAGAGGTCAGTGAAGACAGAT,3.48,4.2,2.03,-0.112,7.68,7.11,7.52,–,4,5.16,7.1,7.88,4.16,7.05,3.25,5.57,5.47,5.23,–
TCTAGTTGGTTACGGAGGTCACACACGACGGGTA,1.85,2.98,1.22,0.724,3.22,4.22,1.44,–,2.34,3.79,4.2,3.66,1.12,4.33,2.49,3.21,3.25,3.52,–
CGTCCAAGGTCAGTGAGGTCAGTGAATGCCGAGT,3.14,3.83,-0.101,-0.804,3.15,5.76,11.8,–,0.545,5.33,5.76,6.56,3.28,4.61,4.36,5.33,5.51,–,–
ATCGAAAGGTCGTGAGGTGTGTATACAGAAAGGC,0.0315,2.26,1.54,0.468,2.59,3.12,-0.215,–,0.71,2.68,4.5,4.17,1.67,4.81,-0.109,1.16,3.97,2.44,–
CAAACTAGGTCACAGAGGTCGAAGTCCGTGCGTA,8.27,8.42,2.27,0.791,2.22,4.41,3.65,–,0.511,4.46,5.11,5.68,2.1,4.51,2,3.88,4.35,4.03,–
CGAACGAGGTCAGAACAGGACAGTGAAGGATGAT,3.38,4.26,0.826,0.461,1.39,3.87,0.676,–,0.667,3.19,4.63,4.76,3,4.37,1.37,2.1,4.4,–,–
CCTAGCAGGCCAGGGTCACCCAAGCATTTCGCTT,-0.0206,1.79,-0.767,-1.42,1.59,3.36,-0.361,–,-0.318,3.34,3.95,2.98,-0.0851,4.34,1.71,1.35,3.12,3.44,–
CCTTACGGGTCAAGGTAATAGCACGGGTGGTACG,1.83,3.41,0.176,-0.496,1.93,2.54,0.213,–,0.734,2.82,4.6,4.42,0.648,4.79,0.382,0.423,4.1,2.66,–
CAAACTAGGTCACCGGAAAGTCAAAGTCCGCATG,8.88,9.33,3.21,3.47,2.67,2.14,0.0377,–,0.631,3.86,5.17,5.86,2.01,3.89,1.8,0.741,4.72,3.54,–
CGTCAAAGTTCAACTAATGTAACGTAAAGCACGC,0.546,1.56,0.963,2.3,3.42,4.97,5.1,–,2.42,3.96,5.66,6.9,4.76,4.75,0.305,4.13,5.23,3.31,–
TCATATAGGTCAAAGGTGAAAGTCGGTGTGGTAA,8.06,7.84,1.77,2.53,3.28,5.31,1.13,–,1.6,4.1,7.06,5.46,2.48,–,0.997,1.49,4.89,3.74,–
TCTCGGAGGACACGAAAGGTCAGAACTCGACATC,1.63,1.22,-0.541,-0.269,3.91,4.08,0.978,–,2,4.38,4.56,5.19,0.955,3.93,1.48,1.29,3.83,3.46,–
CGTCCAAGGTCAATGCTAGGTCACTGAAAGCATT,3.52,4.42,0.503,0.266,8.59,5.45,2.08,–,2.19,5.18,7.94,6.93,3.59,5.56,3.87,3.43,5.33,–,–
CCGACTGGGGCAAAGGTCACCATACTCAGTACGA,5.43,6.94,0.0184,-0.117,4.04,5.34,0.429,–,1.73,4.81,7,6.32,0.548,–,1.04,1.55,4.73,3.62,4.7
TTACCAAGGTGAAAGGTCATTGATGCACGCCTTG,2.98,6.12,1.63,2.28,5.67,6.35,2.25,–,2.09,4.75,6.91,5.06,1.85,–,1.64,3.32,4.86,4.42,–
CCTACGGGGCCAAAGGTCATTGATTCCAATGCTC,1.49,5.33,-0.65,-0.159,5.46,6.24,2.59,–,2.51,4.5,6.59,5.24,1.86,–,0.564,2.99,4.72,3.78,–
ATCGAAAGGTCGACGAGTTGAGTATACACCGTTT,0.59,1.57,1.03,0.857,1.26,3.23,1.84,–,0.451,2.63,3.88,4.05,1.46,4.2,-0.136,2.1,3.7,2.24,–
